GAA850 FXN act: activators of GAA850 frataxin (FXN) promoter. HEK293 lucGAA850 FXN promoter luciferase reporter, 24 h; percent of 10 µM SAHA response. activation, % at 6 µM. 360,000 tested, 0.56% active. AID 540364;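 active = activation above the average of all compounds screened plus 3 SD, cutoff fixed separately per campaign, cut at about 7.5% in these data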
esBAF inh: SWI/SNF esBAF complex inhibition | reporter increase, % at 12.5 µM | 350,000 tested, 2% active | mouse ES cells, Bmi1-luciferase knock-in reporter, 24 h; 100% = twice the neutral-well signal; in the data active = activation above about 40%; inconclusive = no clear call, values can overlap the other calls;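 also: a rise in the Bmi1 reporter signal indicates esBAF inhibition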
AHR act: activators of human aryl hydrocarbon receptor. activation, % at 5 µM. AHR-responsive luciferase reporter cells, luminescence. 320,000 tested, 2.5% active; in the data active = activation above about 47%
Target sequence (P35869 whole entry, looked up): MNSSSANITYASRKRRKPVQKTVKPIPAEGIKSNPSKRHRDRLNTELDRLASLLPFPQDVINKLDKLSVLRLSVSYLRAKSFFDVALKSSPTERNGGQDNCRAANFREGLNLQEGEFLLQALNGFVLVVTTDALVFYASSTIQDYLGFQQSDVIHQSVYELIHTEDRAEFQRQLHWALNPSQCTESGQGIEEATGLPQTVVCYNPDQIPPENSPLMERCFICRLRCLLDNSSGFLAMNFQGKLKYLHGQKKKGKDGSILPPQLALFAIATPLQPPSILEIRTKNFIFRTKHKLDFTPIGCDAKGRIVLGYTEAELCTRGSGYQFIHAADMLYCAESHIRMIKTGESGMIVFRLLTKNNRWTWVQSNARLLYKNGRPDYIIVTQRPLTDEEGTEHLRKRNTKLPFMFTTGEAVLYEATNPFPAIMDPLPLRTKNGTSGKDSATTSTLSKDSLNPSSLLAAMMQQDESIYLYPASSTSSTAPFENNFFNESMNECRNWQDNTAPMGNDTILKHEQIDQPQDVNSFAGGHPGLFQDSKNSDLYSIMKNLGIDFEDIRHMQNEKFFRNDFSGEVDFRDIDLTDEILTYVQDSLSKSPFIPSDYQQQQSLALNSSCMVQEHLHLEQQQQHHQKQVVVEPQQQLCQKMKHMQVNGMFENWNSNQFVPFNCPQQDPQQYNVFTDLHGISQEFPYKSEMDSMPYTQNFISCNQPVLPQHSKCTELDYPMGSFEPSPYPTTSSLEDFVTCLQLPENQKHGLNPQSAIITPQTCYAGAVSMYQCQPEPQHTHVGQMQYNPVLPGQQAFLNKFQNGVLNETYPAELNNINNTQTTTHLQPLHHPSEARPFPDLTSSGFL
MITF act: activators of MITF-driven TRPM1 promoter activity in SK-MEL-5 cells. activation, % at 12.5 µM. SK-MEL-5 TRPM1-promoter luciferase, 24 h; % of positive control, neutral wells = 0. AID 588334. 300,000 tested, 0.75% active;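 active = mean activation of at least 80% with every replicate also reaching 80%; inconclusive = mean reaches 80% but some replicate falls short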
Wnt bcat act: activates Wnt/beta-catenin signaling in a reporter cell assay | activator, plate reader | 300,000 tested, 1.2% active | activation, % at 9.35 µM | AID 743398; in the data active = activation above about 30%, passing the limit was not always enough; inconclusive = no clear call, values can overlap the other calls
A number is an active result; 0 = inactive; ? = inconclusive; - = not tested or not shown. Compounds with a hit are over-represented: about 4.2% of the library has one in this group of screens.

SMILES	GAA850 FXN act	esBAF inh	AHR act	MITF act	Wnt bcat act
S=C(Nc1ccccc1)Nc1ccccn1	0	0	-	-	0
CS(=O)(=O)Nc1ccc2c(c1)[C@@H]1C[C@H](CC(=O)NCc3ccc(Oc4ccccc4)cc3)O[C@@H](CO)[C@@H]1O2	-	0	-	-	-
CCOC(=O)CC(=O)CSc1nc2c(cc1C#N)CCCCC2	0	52	0	-	-
COc1ccccc1CNc1ncnc2c1cnn2-c1ccccc1	0	71	0	0	0
O=C/C(=C\Nc1ccc(Cl)cn1)c1nc2cc(Cl)ccc2o1	0	-	51.2	0	-
CC(C)CN1C(=O)c2ccc(NC(=O)c3ccccc3F)cc2C1=O	0	47	0	0	-
O=S(=O)(NCC[C@@H]1CC[C@@H](NS(=O)(=O)c2ccccc2Cl)[C@@H](CO)O1)c1ccc(F)cc1	-	0	-	-	-
CCNC(=O)C[C@@H]1CC[C@@H]2[C@H](COc3ccc(NC(=O)Nc4ccccc4C)cc3C(=O)N2C)O1	-	0	-	-	-
CC(=O)Nc1ccc(C=NNc2ccc([N+](=O)[O-])cn2)cc1	0	88.7	-	0	0
C=CCNC(=O)C1CCN(c2nc(C)cc(-c3ccccc3)n2)CC1	0	56	0	0	0
Cc1ccc(NC(=O)CSCC(=O)N=c2sccn2C)cc1	0	0	0	0	0
COc1cccc(-c2ccc3c(c2)O[C@H](CN(C)Cc2cncnc2)[C@H](C)CN([C@H](C)CO)S3(=O)=O)c1	-	0	-	-	-
O=C(CSc1cn(Cc2ccccc2)c2ccccc12)N1CCOCC1	0	78.6	0	0	0
COc1ccc(-c2cc(C(=O)Nc3ccccc3O)c3ccccc3n2)cc1OC	0	-	0	0	0
COC(=O)c1cc2c(s1)-c1ccccc1CC2	0	0	0	0	0
COc1cc(/C=C(\C#N)c2nc3ccccc3[nH]2)cc(OC)c1O	0	-	0	0	0
O=C(COc1cccc(Br)c1)NN=C1c2ccccc2-c2ccccc21	0	-	0	0	0
C[C@@H]1CN([C@@H](C)CO)C(=O)Cc2cc(NC(=O)Nc3ccc4c(c3)OCO4)ccc2O[C@@H]1CN(C)Cc1ccc(C(=O)O)cc1	-	0	-	-	-
COc1ccc(C)cc1NC(=O)C(OC(=O)c1ccc([N+](=O)[O-])o1)c1ccccc1 (stereo not given)	0	-	47	0	0
C[C@@H]1CN([C@H](C)CO)C(=O)c2cccc(NC(=O)Nc3ccc4c(c3)OCO4)c2O[C@@H]1CN(C)C(=O)Nc1ccc(F)cc1	-	0	-	-	-
C[C@@H]1CN([C@H](C)CO)C(=O)c2cc(NC(=O)Nc3ccc4c(c3)OCO4)ccc2O[C@@H]1CN(C)S(=O)(=O)c1cccs1	-	0	-	-	-
C1=C(c2cc3ccccc3cn2)CCCC1	0	79.0	0	96.6	49.6
C[C@H]1CN([C@@H](C)CO)C(=O)c2ccccc2-c2ccccc2CO[C@H]1CN(C)Cc1cccc(O)c1	-	0	-	-	-
CC(=O)c1c(C)[nH]c(C(=O)Nc2ccc(Cl)cc2)c1C	0	60	0	0	0
COc1ccc(CNC(=O)Cn2cccc2C(=O)c2ccccc2)cc1	0	53	0	0	0
SMILES	GAA850 FXN act	esBAF inh	AHR act	MITF act	Wnt bcat act
CC(C)(C)[S@@](=O)N1Cc2cc(C(=O)NC3CCCCC3)nc(-c3cccc(Br)c3)c2[C@H]1CCO	-	0	-	-	-
Cc1cccc(-n2ncc3c(N4CC(C)CC(C)C4)ncnc32)c1 (stereo not given)	0	62	0	89	0
CCCCCC(=O)N/N=C/c1ccc(N(C)C)cc1	0	51	0	0	0
Cn1cccc1C(=O)OCc1csc(-c2ccccc2)n1	0	-	0	0	71
CCCCOC(=O)Nc1ccc(C(=O)OC)cc1	0	79	0	0	53
Cc1cc(-c2nnc(-c3cccc(Cl)c3)o2)no1	0	-	0	-	52.6
CO[C@@H]1CN(C)C(=O)c2ccc(NC(=O)Nc3c(C)noc3C)cc2OC[C@@H](C)N(CC2CC2)C[C@H]1C	-	0	-	-	-
CCCC(=O)Nc1ccc2c(c1)Cc1ccccc1-2	0	58	0	0	0
C/C(=N\NC(=O)c1ccc(Cl)cc1)c1ccc(Br)s1	0	0	0	0	0
CC(=O)c1cccc(OCc2cc(C(=O)N(C)CCC3CCOCC3)no2)c1	0	52.4	0	0	0
COCC(=O)Nc1ccc2c(c1)C(=O)N(C)C[C@H](OC)[C@@H](C)CN(C(=O)CC1CC1)[C@@H](C)CO2	-	0	-	-	-
